From PubChem
Only some compounds are listed: those with a hit (about 11% of all), similar ones and a draw of the others.
NPSR antagonist – qHTS Assay for Antagonists of the Neuropeptide S Receptor: cAMP Signal Transduction; Q6W5P4; CHO-NPSR cells, cAMP TR-FRET, antagonist mode; Potency, µM (highest dose often 38.3 µM), actives largely listed as inhibitors; 220,000 tested, 1% active; active = well fitted curve in the direction sought with a large enough effect; inconclusive = small, poorly fitted or top-dose-only effect, or another doubt; inactive = no such curve, though single readings can be large; an effect the other way counts as inactive or inconclusive; note: nearly all actives have a fitted effect of over 50% in size
Target sequence (Q6W5P4 whole entry, looked up): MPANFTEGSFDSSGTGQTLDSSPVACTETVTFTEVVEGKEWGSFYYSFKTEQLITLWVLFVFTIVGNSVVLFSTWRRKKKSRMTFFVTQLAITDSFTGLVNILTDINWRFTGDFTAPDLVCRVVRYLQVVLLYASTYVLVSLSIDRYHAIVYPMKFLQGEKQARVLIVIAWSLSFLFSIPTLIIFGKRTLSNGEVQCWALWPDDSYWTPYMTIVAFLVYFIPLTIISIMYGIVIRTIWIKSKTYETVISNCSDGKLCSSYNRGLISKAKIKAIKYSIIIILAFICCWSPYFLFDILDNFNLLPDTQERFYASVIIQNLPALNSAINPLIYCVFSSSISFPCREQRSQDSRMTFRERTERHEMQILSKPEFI
HPGD block – qHTS Assay for Inhibitors of HPGD (15-Hydroxyprostaglandin Dehydrogenase). 150,000 tested, 4.3% active. 15-hydroxyprostaglandin dehydrogenase [NAD(+)] (Homo sapiens), P15428. purified HPGD, NADH fluorescence kinetic, PGE2 substrate. Potency, µM, actives largely listed as inhibitors
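20 nM HPGD preincubated 15 min at room temperature with compound in 50 mM Tris-HCl pH 8, 0.01% Tween 20. Started with 1 mM NAD+ and 30 uM prostaglandin E2; NADH fluorescence (360/450 nm) read 5 times over 30-s intervals, last minus first.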
PNC inhibitor – High Content Assay for Compounds that inhibit the Assembly of the Perinucleolar Compartment; 140,000 tested, 3.1% active; PC3M PTB-GFP, PNC prevalence imaging, 16 h; active compounds read low; AID 2417, 2010; activity change (PNC), negative = inhibition, % at 10 µM;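 active = readout at or below -70, meaning at least 70% loss of cells showing the perinucleolar compartment, a nuclear body marking cancer cells; inconclusive = readout between -30 and a set limit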
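Read-out is percentage of cells bearing a perinucleolar compartment, from automated 20x imaging of fixed, Hoechst-stained PC3M PTB-GFP cells. Cells were seeded 4 h, then exposed 16 h to compound (23 nl of library stock) in duplicate plates.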
IMPase Li inh – qHTS Assay for Identifying the Cell-Membrane Permeable IMPase Inhibitors: Potentiation with Lithium; CHO-M1 cells, IP1 TR-FRET (IP-One), carbachol + lithium; Potency, µM (top dose mostly 59.4 µM), actives largely listed as inhibitors; 210,000 tested, 0.35% active; AID 1457, 2008; active = well fitted curve in the direction sought with a large enough effect; inconclusive = small, poorly fitted or top-dose-only effect, or another doubt; inactive = no such curve, though single readings can be large; an effect the other way counts as inactive or inconclusive;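 note: IP1 builds up when IMPase is blocked and the TR-FRET signal falls; nearly all actives have a fitted effect of over 50% in size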
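Steps: plate 2000 CHO-M1 cells per well and culture 16–30 h; add compound and lithium; incubate 30 min, 37C; add d2-IP1 tracer and Eu cryptate anti-IP1 antibody in lysis buffer; read after 10 min at room temperature.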
ALDH1A1 inh – qHTS Assay for Inhibitors of Aldehyde Dehydrogenase 1 (ALDH1A1); Aldehyde dehydrogenase 1A1 (Homo sapiens), P00352; Potency, µM (top dose mostly 75.3 µM), most hits filed as inhibitors; 220,000 tested, 7.3% active; Purified ALDH1A1, NADH fluorescence, propionaldehyde substrate
IMPase inh – qHTS Assay for Identifying the Cell-Membrane Permeable IMPase Inhibitors; Inositol monophosphatase 1 (Rattus norvegicus), P97697; CHO-M1 cells, IP1 accumulation, HTRF TR-FRET ratio; inhibition (IP1 accumulation), % at 46.1 µM; 120,000 tested, under 10 active; active = well fitted curve in the direction sought with a large enough effect in the signal ratio, not every such curve was filed as active; inconclusive = small, poorly fitted or top-dose-only effect, or a change in a side signal; inactive = no such curve, though single readings can be large or run the other way; the % refers to the signal ratio;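 note: cells stimulated with carbachol in lithium chloride buffer; higher means more IMPase inhibition seen as more IP1 and lower FRET ratio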
Target sequence (P97697 whole entry, looked up): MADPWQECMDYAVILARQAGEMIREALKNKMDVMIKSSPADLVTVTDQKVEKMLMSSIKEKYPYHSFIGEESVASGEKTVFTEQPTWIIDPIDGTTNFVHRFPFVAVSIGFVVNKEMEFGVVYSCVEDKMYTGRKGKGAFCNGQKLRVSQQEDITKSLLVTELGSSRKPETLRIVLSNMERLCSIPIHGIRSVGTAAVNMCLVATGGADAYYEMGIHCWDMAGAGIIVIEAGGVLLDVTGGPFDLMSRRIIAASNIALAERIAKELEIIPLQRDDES
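The IP-One HTRF competitive assay in carbachol-stimulated CHO-M1 cells quantifies cellular IP1. Compounds spanned up to 46 uM final, and activity is expressed as AC50 from concentration-response fits of the ratio and donor data.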
Numbers stand for hits; – = inactive; ? = inconclusive; · = no result given; [ ] = remark or other dose. Unless noted, calls come from the whole dose curve; as a rule, active = well fitted inhibition curve with a large enough effect (not every such curve was filed as active); inconclusive = small, poorly fitted or top-dose-only effect, or another doubt; inactive = no such curve, though single readings can be large or run the other way.

SMILES	NPSR antagonist	HPGD block	PNC inhibitor	IMPase Li inh	ALDH1A1 inh	IMPase inh
Cc1ccc(CNC(=O)CN2C(=O)C3(OCCCO3)c3ccccc32)cc1	–	–	–	–	?	–
Cc1c(Cl)ccc2c(C(=O)NC(C)c3ccncc3)cc(-c3ccncc3)nc12 (configuration not stated)	–	·	·	–	1.1µM	·
O=C(O)c1cc2c([nH]c1=O)CCCC2	–	?	–	?	?	–
CC(C)c1nc(SCC(=O)c2ccc(F)cc2)c2ccccc2n1	?	·	·	–	20µM	·
O=C(Nc1ccc(NC(=O)c2ccco2)nc1)c1ccco1	–	·	·	–	–	·
CC1CCC2C(=O)N3C(CCC(C)C3c3ccc(-c4ccco4)cc3)C(=O)N2C1c1ccc(-c2ccco2)cc1 (configuration not stated)	·	·	·	·	3.2µM	·
Cc1cc(Br)ccc1SCC(=O)OCC(=O)N1CCN(C(=O)c2ccco2)CC1	–	?	–	–	?	–
O=C(CCn1c(=O)oc2ccccc21)N1CCc2ccccc21	–	?	–	–	–	–
CCCOc1ccc(C2c3c(oc4ccccc4c3=O)C(=O)N2CCN(CC)CC)cc1OC (configuration not stated)	–	–	?	–	–	–
Cc1sc2nc(C3CC3)nc(NCCNS(C)(=O)=O)c2c1C	–[7.67 µM]	–	–	–	32µM	–
COc1ccccc1N1CCN(C(=S)NC(=O)/C=C/c2ccc(F)cc2)CC1	–	·	·	·	·	·
CCOC(=O)C1=C(C)N=c2s/c(=C/c3ccccc3)c(=O)n2C1c1ccc(OC)c(OC)c1 (configuration not stated)	?	–	–	–	?	–
CCOc1cc(CNc2ccc(O)cc2)cc(Br)c1OCc1ccccc1	·	·	·	·	·	–
CC12CCC(c3c(C(=O)N4CCOCC4)nn(-c4ccccc4)c31)C2(C)C (configuration not stated)	–	·	·	–	–	·
CCOC(=O)N1CCN(CC(=O)Nc2ccc(C)cc2)CC1	–	–	–	–	?	–
Fc1cccc(-n2c(-c3ccco3)nc3nc4ccccc4nc32)c1	–	?	–	?	?	–
O=C(Cn1c2c(sc1=O)C1c3ccccc3OCC1CS2)Nc1ccc(Cl)c(Cl)c1 (configuration not stated)	–	–	–	–	25µM	·
COc1ccccc1CN1CCNC(=O)C1CC(=O)NCCC1=CCCCC1 (configuration not stated)	–	·	·	–	25µM	·
NC(=S)Nc1ccc(Oc2ccc(NC(N)=S)cc2)cc1	–	22.4µM	?	–	28.2µM	–
COc1ccccc1/C=C/C=N\N1CCN(Cc2ccccc2Cl)CC1	–	–	–	–	20µM	·
CCOC(=O)c1[nH]c(C)c(C(=O)NCc2ccc(Cl)cc2)c1C	–	–	–	–	–	–
O=C(O)c1cccc(N2C(=O)/C(=C/c3ccc(SCc4ccc(Cl)cc4)o3)SC2=S)c1	–	·	·	–	25µM	·
Cc1cc(C)c2c(-n3cccc3)n[nH]c2n1	–	–	–	–	–	–
CCOC(=O)c1c(C)oc2cc(Br)c(OC(C)C(=O)OCC)cc12 (configuration not stated)	–	–	-100.0	–	–	–
O=C(Nc1ccc(Cl)cc1)NC1CCCC1Cc1ccco1 (configuration not stated)	?	–	–	–	13µM	–
SMILES	NPSR antagonist	HPGD block	PNC inhibitor	IMPase Li inh	ALDH1A1 inh	IMPase inh
CCCCCC(=O)NNC(=S)NC(=O)c1cccc([N+](=O)[O-])c1	–	10µM	–	–	1.3µM	·
COc1ccc(-c2cc3ccccc3n2CC(O)Cn2nc(C)cc2C)cc1 (configuration not stated)	–[7.67 µM]	–	–	–	?	–
CS(=O)(=O)N(Cc1ccccc1)c1ccc(C(=O)NCc2ccccc2)cc1	–	–	?	–	–	–
CCOC(=O)Cc1csc(SCC(=O)NC2CCCC(C)C2C)n1 (configuration not stated)	–	25.1µM	?	–	?	–
Cc1ccc(-n2c(O)c(C=Nc3ccccc3-c3n[nH]c(=S)[nH]c3=O)c3ccccc3c2=O)cc1C	1.26µM	·	·	–	3.55µM	·
COc1ccccc1NC(=O)CC(=O)CSc1nnc(-c2ccc(C)cc2)n1-c1ccccc1	–	–	–	–	?	·
COc1ccc(Cn2nnnc2C(c2ccc(C)cc2)N2CCN(C3CCCC3)CC2)cc1 (configuration not stated)	?	–	–	–	–	–
Nc1nc(SCC(=O)N2CCCC2)[nH]c(=O)c1-c1ccccc1	–	–	–	–	–	–
CCOC(=O)N1CCN(C(=O)c2cnn3c(C)c(Cc4ccc(C)cc4)c(C)nc23)CC1	–	·	–	·	25µM	–
O=C(CSc1nc2ccccc2c(=O)[nH]1)N1CCCCCC1	–	?	–	–	?	–
CCN(CC)S(=O)(=O)N1CCC(C(=O)NCC2COc3ccccc3O2)CC1 (configuration not stated)	–	–	–	–	2.5µM	–
CCN1CC2=C(OC(N)=C(C#N)C2c2ccccc2)/C(=C\c2ccccc2)C1 (configuration not stated)	–	–	?	–	?	–
O=C(NC(c1ccccc1)c1ccccc1)c1cccc(S(=O)(=O)NCc2ccccc2)c1	–	–	–	–	4.5µM	·
Cn1cccc1CC(=O)N/N=C/C=C/c1ccco1	–	16µM	?	–	–	·
Cc1ccc(NC(=O)c2[nH]cnc2C(=O)NN)cc1	–	·	·	–	–	·
Cc1ccccc1NC(=S)NNC(=O)c1csc2c1CCC(C)C2 (configuration not stated)	–	–	?	–	20µM	–
O=C(OCc1ccc([N+](=O)[O-])cc1)C1CCN(S(=O)(=O)c2ccccc2)CC1	–	–	–	–	–	·
COc1ccc(-c2nc3c(Br)c(N)c(Br)cc3o2)cc1	?	?	–	–	14µM	–
COc1ccc(C2CC(C(F)(F)F)n3nc(C(N)=O)c(Cl)c3N2)cc1OC (configuration not stated)	–	–	–	–	–	–
Cc1ccc(-n2nnnc2CCl)cc1	?	·	·	–	22µM	·
Cc1nn(Cc2ccccc2)c2c1C(c1ccncc1)C(C#N)=C(N)O2 (configuration not stated)	–	–	?	–	?	–
COc1cc(C=O)ccc1OCc1c(C)noc1C	–	–	–	–	?	–
CCCCNC(=O)N1CCc2ccccc2C1	–	–	-114	–	–	·
O=C(C1CCC(CNc2c(N3CCCCC3)c(=O)c2=O)CC1)N1CCc2ccccc2C1 (configuration not stated)	–	0.56µM	–	–	–	–
CCOC(=O)c1sc(NC(=S)NC(=O)c2ccccc2)c(C(=O)OCC)c1C	–	–	–	–	–	·
COc1cc(OC)cc(C(=O)Nn2cc(C(=O)Nc3c(F)cccc3F)c3ccccc3c2=O)c1	–	–	-113	–	–	·
CCCOC(=O)c1ccc(NC(=O)Oc2ccccc2)cc1	–	?	–	–	25µM	–
O=C(NC(NC(=S)Nc1ccc(Cl)cc1Cl)C(Cl)(Cl)Cl)c1cccc([N+](=O)[O-])c1 (configuration not stated)	10µM	–	–	–	18µM	–
